This note sets out measurements from PubChem BioAssay (NCI).

About 83,000 compounds went through this panel and 20% of them were active in at least one assay; those are over-represented in the sample as a whole.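 Step 1: grow cells in 96-well plates. Step 2: add test compound at a single concentration. Step 3: incubate 48 h. Step 4: record percent growth.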 Activity calls are given as the source filed them. How the source made its calls: active means growth percent below 10; inactive means the rest.

The assay relates to HL-60(TB) leukemia. The experiment in a line: NCI-60 one-dose screen, 48 h (100 = growth as untreated, 0 = no growth, -100 = all killed). The settings on record: 10 µM unless noted.
Regarding `Cc1cc(C)c2c(Nc3ncnc4c3sc3nc(C)cc(C)c34)n[nH]c2n1`, the growth was 99% (inactive).
The result for `CN(C)CCOc1nc2ccccc2c2c1-c1ccc(Cl)cc1C2=O` reads -27.2% (active); that for `CN(Cc1cc(Br)cc(Br)c1O)Cc1cc(Br)cc(Br)c1O`, 22.7% (inactive).
On to `CC(C)OC(=O)Nc1cc(F)c(F)cc1F`, for which the growth was 98.6% (inactive).
With `CCN(CC)C(=O)C1(C)CCCC2(C)c3cc(OC(C)=O)ccc3CCC12` (stereo not given), the growth was 71.2% (inactive).
The result for `Cc1cccc(-c2nc(N(C)c3ccc4ncsc4c3)c3ccccc3n2)n1` reads 50.4% (inactive); that for `Cn1cc(CC2CC(=O)N(c3ccccc3)C2=O)sc1=NC(=O)c1ccccc1` (stereo not given), 114% (inactive).
The result for `COc1ccc(Oc2nc(Nc3ccc(N4CCOCC4)nc3)ncc2NC(=O)c2cc(OC)cc(OC)c2)cc1` reads 75% (inactive); that for `CO[C@@H](C(=O)N1Cc2[nH]nc(NC(=O)c3ccc(N4CCN(C)CC4)cc3)c2C1)c1ccccc1`, 16.8% (inactive); that for `CC(=O)c1ccc2oc(=O)n(Cc3ccc(C#N)cc3)c(=O)c2c1`, 109% (inactive).
The result for `O=C(O)c1cccc([N+](=O)[O-])c1/C=C/c1ccccc1` reads 97.4% (inactive); that for `Cc1ccc(Cc2cnc(NC(=O)c3cc(C)oc3C)s2)cc1`, 79.1% (inactive); that for `O=C(CC1(O)C(=O)Nc2ccc(Br)cc21)c1ccc(Cl)cc1` (stereo not given), 80.1% (inactive).
With `c1ccc(-c2cn(-c3ccccc3)c(-c3ccccc3)n2)cc1`, the growth is 40.3% (inactive).
For `Cc1ccc2c(c1)C(=O)/C(=C/c1ccc(OCC(=O)c3ccccc3)cc1)O2` the value was 69.9% (inactive).
For `O=C(Nc1nc(-c2ccccc2)cs1)c1cc(O)c(O)c(O)c1` the value was 12.6% (inactive).
For `O=C(N/N=C/c1ccc([N+](=O)[O-])cc1)c1ccccc1Nc1ccnc(C(F)(F)F)c1`, the growth was 78.4% (inactive).
For the molecule `O=C(CCl)N1c2ccccc2Sc2c1ccc1ccccc21`, the growth is 62.7% (inactive).
`Cc1sc2nc(NCCN)[nH]c(=O)c2c1C`: the growth is 115% (inactive).
For `Cn1cnc2nc[nH]c2c1=S` the value was 108% (inactive); for `COCCCN=C(N)c1ccc(NC(=O)c2ccc(C(=O)Nc3ccc(C(N)=NCCCOC)cc3)cc2)cc1`, 71.3% (inactive).
The result for `CCCCCCCCC(=O)Nc1ccc(O)cc1` reads 61.5% (inactive); that for `O=C1CC(c2ccccc2)Cc2nc3ccc(Br)cc3cc21` (stereo not given), -28.4% (active); that for `Nc1c(C(=O)c2ccccc2)sc2nc(-c3cccs3)cc(-c3cccs3)c12`, 22% (inactive).
The result for `COc1cccc(C2C3=C(COC3=O)N(CCO)c3cc4c(cc32)CCC4)c1` (stereo not given) reads -0.364% (active).
For the molecule `COc1ccc(-c2nc(SC(C)C)nc(NNC(N)=O)c2C#N)cc1`, the growth was 80.3% (inactive).
Regarding `COc1ccc(/C=C/C(=O)OCC(=O)NNC(=O)c2ccccc2)cc1OC`, the growth was 72.2% (inactive).
`CN(C)CCCNc1nc2ccccc2c2c(=O)c3cc(F)ccc3sc12`: the growth is -43.5% (active).
The result for `CCCCN(CCCC)CC(O)c1ccc(OCc2ccccc2)c2ccccc12` (stereo not given) reads -23.6% (active); that for `Cc1c(C(N)=O)sc2ncn(CC(=O)Nc3ccc(Cl)cc3)c(=O)c12`, 110% (inactive).
As for `Cc1ccc2[nH]c3nc4cccnc4c(C)c3c2c1`, the growth is 83.5% (inactive).
Turning to `CCCC(=O)NC(c1ccc2c(c1)OCO2)c1cc(Cl)c2cccnc2c1O` (stereo not given), the growth was -19.5% (active).
As to `COc1ccc(NC(=O)Nc2ccc(Nc3nc(C)cc(Nc4ccc(C)cc4)n3)cc2)cc1`, the growth was -55.4% (active).
Consider `CS(=O)(=O)Nc1cncc(-c2ccc3ncnc(Nc4cncc(Cl)c4)c3c2)c1`, for which the growth was 71.5% (inactive).
On to `O=C(CCl)c1ccc2c(c1)CCCC2`, for which the growth is 96.9% (inactive).
For `O=c1[nH]c(-c2ccncc2)nc2sc3c(c12)CCCCCC3`, the growth was 91.4% (inactive).
As to `CC(=O)c1ccc2c(c1)CCc1ccccc1-2`, the growth was 126% (inactive).
The result for `CCN1CCN(C(=O)[C@]23CC[C@@H](C)[C@H](C)[C@@H]2C2=CC[C@@H]4[C@@]5(C)CCC(=O)C(C)(C)[C@@H]5CC[C@@]4(C)[C@]2(C)CC3)CC1` reads -44.6% (active); that for `COc1cc(OC)cc(C(=O)Nc2cnc(Nc3ccc(N4CCOCC4)nc3)nc2Oc2ccc(C(F)(F)F)cc2)c1`, 94.7% (inactive).
`CC1C2CCC(C2)C1COCCOCCO` (stereo not given): the growth was 108% (inactive).
